Source: PubChem BioAssay
A selection: hits, their analogues and other compounds. The true share with any hit is near 2.5%.
SUMO HTRF inh: blocks human SUMOylation mediated by UBC9; P63279; HTRF SUMOylation assay, SAE1/SAE2 + UBC9, in vitro; inhibition, % at 35 µM; hit rate 0.36% among 290,000; AID 2006; in the data active = inhibition above about 50%, passing the limit was not always enough; inconclusive = no clear call, values can overlap the other calls
Target sequence (P63279 whole entry, looked up): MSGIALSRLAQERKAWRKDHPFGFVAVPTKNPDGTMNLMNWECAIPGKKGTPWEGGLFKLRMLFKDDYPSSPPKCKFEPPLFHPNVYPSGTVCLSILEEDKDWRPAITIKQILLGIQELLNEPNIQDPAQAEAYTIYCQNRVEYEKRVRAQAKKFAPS
p97 inhibitor: human p97 ATPase inhibition; AID 1481; P55072; recombinant p97 ATPase, Kinase-Glo ATP luminescence, 3 h; hit rate 0.42% among 220,000; inhibition, % at 8 µM; in the data active = inhibition above about 15%
PHOSPHO1 inh: PHOSPHO1 (human) inhibition; Q8TCT1; recombinant PHOSPHO1, absorbance phosphatase assay; inhibition, % at 13.3 µM; hit rate 1.1% among 290,000; AID 1565; in the data active = inhibition above about 60%
Target sequence (Q8TCT1 whole entry, looked up): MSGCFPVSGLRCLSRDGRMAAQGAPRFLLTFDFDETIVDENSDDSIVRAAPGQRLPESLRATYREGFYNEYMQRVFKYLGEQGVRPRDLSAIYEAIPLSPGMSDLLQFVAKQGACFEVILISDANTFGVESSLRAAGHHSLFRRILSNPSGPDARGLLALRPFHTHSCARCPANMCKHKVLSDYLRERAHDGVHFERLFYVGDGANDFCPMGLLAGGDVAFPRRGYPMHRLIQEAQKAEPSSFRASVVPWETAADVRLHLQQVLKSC
G6PDH counter: L. mesenteroides G6PDH inhibition counter-screen. inhibition, % at 5 µM. hit rate 0.12% among 200,000. Purified L. mesenteroides G6PDH, diaphorase/resazurin coupled fluorescence, 45 min; in the data active = inhibition above about 50%
HDAC3 inh: inhibitors of human histone deacetylase 3. O15379. recombinant HDAC3, fluorogenic peptide/trypsin coupled, fluorescence. inhibition, % at 8.3 µM. hit rate 0.15% among 320,000. AID 2718; in the data active = inhibition above about 26%, passing the limit was not always enough; inconclusive = no clear call, values can overlap the other calls
PfM18AAP inh: PfM18AAP enzyme inhibition | recombinant PfM18AAP, H-Glu-NHMec fluorogenic cleavage | inhibition, % at 7.35 µM | hit rate 1.2% among 290,000 | AID 1822;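 active = inhibition above the campaign mean inhibition over all tested compounds plus 3 SD, cut at about 28% in these data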
Hits are given with their value; 0 = inactive; ? = inconclusive; - = not tested or not shown.

SMILES | SUMO HTRF inh | p97 inhibitor | PHOSPHO1 inh | G6PDH counter | HDAC3 inh | PfM18AAP inh
Cn1c(CO)cnc1SCc1ccc(F)cc1 | 0 | 0 | 0 | 0 | 0 | 0
CCOc1ccc(S(=O)(=O)N(CC(=O)NN=C2CCN(C)CC2)c2ccc(C)cc2)cc1 | 0 | - | 0 | - | 0 | 0
NNC(=O)c1cc2c(s1)CCCCCC2 | 0 | 0 | 0 | 0 | 0 | 0
O=C(O)/C=C\c1cn(-c2ccccc2)nc1-c1cc2ccccc2o1 | 59 | 0 | 0 | 0 | 0 | 0
Cc1sc2ncnc(NCC3CCCO3)c2c1C (configuration not stated) | 0 | 0 | 60 | 0 | 0 | 0
CC(Sc1nnc(C2CC2)n1C1CC1)C(=O)Nc1ccccc1C#N (configuration not stated) | - | - | - | - | 0 | -
Nc1c(C(=O)NCc2ccco2)sc2nc(N3CCOCC3)c3c(c12)CCCC3 | 0 | 0 | 92 | 0 | 0 | 0
Cc1nnc(NC(=O)c2c(-c3ccccc3Cl)noc2C)s1 | 0 | 0 | 60 | 0 | 0 | 0
COc1ccc2[nH]c(=O)c(CNc3cccc(C)c3)cc2c1 | 0 | 0 | 0 | 0 | 0 | 0
Cc1ccc(N2CCN(c3ccc(NC(=O)CCC(=O)O)cc3)CC2)cc1 | 0 | 0 | 0 | 0 | ? | 0
Cc1cc(-n2c(C)cc(C(=O)CSc3ccc4c(c3)OCCO4)c2C)no1 | 0 | 0 | 71 | 0 | 0 | 0
CCOC(=O)N1CCN(C(=O)COC(=O)C2CCN(S(=O)(=O)c3c(Cl)cccc3Cl)CC2)CC1 | - | - | - | - | 0 | -
Cc1ccc(C)c(OCc2nnc(N)s2)c1 | 0 | 0 | 71.9 | 0 | 0 | 0
COc1ccc(NC(=O)c2cc3ccccc3o2)cc1S(=O)(=O)N1CCCCC1 | - | - | - | - | 0 | -
O=[N+]([O-])c1cc(C2Nc3cccc4cccc(c34)N2)ccc1Cl | 59 | 0 | 0 | 0 | 0 | 0
O=[N+]([O-])/C(=C\Nc1ccccc1Cl)S(=O)(=O)c1ccccc1 | 0 | 0 | 86.6 | 0 | 0 | 0
CCOC(=O)Cc1csc(-n2sc3ccccc3c2=O)n1 | 0 | 0 | 96 | 0 | 0 | 0
Cc1cccc(N(CC(=O)NC(C)(C)C)C(=O)CCC(=O)Nc2nccs2)c1 | 0 | - | 0 | - | 0 | 0
Cc1ccc(CNC(=O)c2ccc(CN3CCOCC3)cc2)cc1 | 0 | 0 | 84 | 0 | 0 | 0
CC(=O)C1=C(C)NC(SCC(=O)c2ccc(Cl)cc2Cl)=C(C#N)C1c1ccco1 (configuration not stated) | 0 | 0 | 74 | 0 | 0 | 0
S=c1nc(-c2ccccc2)n(Cc2ccco2)c2c1CCCC2 | 0 | 0 | 88.7 | 0 | - | 0
O=C(CNc1cccc2ccccc12)N/N=C/c1ccc(OC(=O)/C=C/c2ccco2)cc1 | 0 | 0 | 0 | 0 | - | 28
COc1ccc(C(=O)c2c(-c3cccc(C)c3)oc3ccc(N4CCOCC4)cc23)cn1 | 0 | - | 0 | - | 0 | 0
COc1cccc2c1-c1c(C(=O)O)cccc1C2=O | 0 | - | 0 | - | 0 | 0
S=C(Nc1ccc(N2CCOCC2)cc1)Nc1ccc2nc(-c3ccco3)c(-c3ccco3)nc2c1 | ? | 0 | 92 | 0 | 0 | 44
SMILES | SUMO HTRF inh | p97 inhibitor | PHOSPHO1 inh | G6PDH counter | HDAC3 inh | PfM18AAP inh
CCCCOc1ccc(C(=O)NCCOc2cccc(OC)c2)cc1 | 0 | - | 0 | - | 0 | 0
CCN(C(=O)COC(=O)CCC(=O)c1cccs1)c1c(N)n(Cc2ccccc2)c(=O)[nH]c1=O | - | - | - | - | 0 | -
CCN(C(=O)CSc1nc2ccccc2n1C)C1CCS(=O)(=O)C1 (configuration not stated) | - | - | - | - | 0 | -
CCOc1ccc(NC(=O)c2cc(=O)[nH]c3ccccc23)cc1 | 0 | - | 0 | - | 0 | 0
CCSc1nc(=S)cc(C)[nH]1 | 0 | 0 | 0 | - | 0 | 28.1
c1cn2c(NC3CCCCC3)c(-c3ccc(SC4CCCCC4)cc3)nc2cn1 | - | - | - | - | 0 | -
Cc1ccc(C)c(-n2cc[nH]c2=S)c1 | 0 | 0 | 0 | 0 | 0 | 30
O=C(COC(=O)c1ccc2ncsc2c1)NC(=O)c1ccccc1 | 0 | 0 | 0 | 0 | 0 | 31
Cc1ccc(NC(=S)NNC(=O)c2nn(C)c(C)c2Cl)cc1 | 0 | 0 | 0 | 0 | 0 | 0
Cc1ccc(S(=O)(=O)N2CCOCC2)cc1C(=O)OCC(=O)c1c(N)n(C)c(=O)n(C)c1=O | - | - | - | - | 0 | -
CCCCNC(=O)c1ccc(Cn2c(=S)[nH]c3c([nH]c4ccc(OC)cc43)c2=O)cc1 | 53 | 0 | 0 | 0 | 0 | 0
COC(=O)CC(NC(=O)CN1CCN(c2ccc(F)cc2)CC1)c1cccc(F)c1 (configuration not stated) | 0 | - | 0 | - | 0 | 0
Cc1ccc2c(c1)C(=O)C(=O)N2CCOc1ccccc1 | 0 | 0 | 0 | 0 | 0 | 39
CCOc1cc(/C=C2\N=C(C)OC2=O)cc(Cl)c1OCC(=O)OC | - | - | - | - | 48 | -
COc1ccc2nc3cc(Cl)ccc3c(Nc3cc(CN4CCCC4)c(O)c(CN4CCCC4)c3)c2n1 | 0 | - | 0 | - | 0 | 28
Cc1cccc2cc3c(nc12)SC(=NCC1CCCO1)N(Cc1ccco1)C3 (configuration not stated) | 0 | 0 | 74 | 0 | 0 | 0
Cc1nn(CC(=O)Nc2cccnc2)c(=O)c2ccccc12 | 0 | 0 | 63 | 0 | 0 | 0
Cc1ccc(C)n1-c1nnc(N2CCC(C(=O)NCCCN3CCN(C)CC3)CC2)s1 | 0 | - | 0 | - | 0 | 0
O=C(CCCn1c(=S)[nH]c2cc3c(cc2c1=O)OCO3)N1CCN(c2ccc(F)cc2)CC1 | 0 | 0 | 69 | 0 | 0 | 0
CC1(C)Cc2c(c(-c3ccco3)nc3sc4c(NCCO)ncnc4c23)CO1 | 0 | 0 | 0 | 0 | 0 | 0
COc1ccc(OC)c(C=NNC(=O)c2ccccc2NS(=O)(=O)c2cccs2)c1 | - | - | - | - | 0 | -
O=C(CSc1nc2ccccc2c(=O)[nH]1)c1ccc(O)cc1O | 0 | 0 | 0 | 0 | - | 0
COc1ccc(CCN2CC(C(=O)N(C)CCn3nc(C)cc3C)CCC2=O)cc1 (configuration not stated) | 0 | - | 0 | - | 0 | 0
Cc1ccc(NC2c3ncccc3C(=O)N2c2ccccc2C)cc1C (configuration not stated) | 0 | 0 | 85.5 | 0 | 0 | 28.9
c1ccc(OCc2nnc3sc(C4COc5ccccc5O4)nn23)cc1 (configuration not stated) | 0 | 0 | 80 | 0 | 0 | 0
SMILES | SUMO HTRF inh | p97 inhibitor | PHOSPHO1 inh | G6PDH counter | HDAC3 inh | PfM18AAP inh
CC(NC(=O)C1CCCN(S(=O)(=O)c2cnc[nH]2)C1)c1ccccc1 (configuration not stated) | 0 | 17.7 | 0 | 0 | 0 | 0
CCOC(=O)NC1(NCc2ccccc2)Oc2ccccc2O1 | 0 | 0 | 0 | 0 | 0 | 54
Cn1c(-c2ccccc2)c(CCO)c2ccccc21 | 0 | 0 | 0 | 0 | 0 | 0
O=C(CN1CCCCC1)c1c[nH]c2ccccc12 | 0 | - | 0 | - | 0 | 0
CCOc1cc(C(c2c(C)[nH][nH]c2=O)c2c(C)[nH][nH]c2=O)cc([N+](=O)[O-])c1O | 0 | - | 0 | - | 0 | 0
COc1ccc2cc(C(=O)/C=C/c3cc(OC)c(O)c(OC)c3)ccc2c1 | 0 | - | 0 | - | 0 | 29
